In PubChem BioAssay AID1851 (National Center for Advancing Translational Sciences (NCATS), 2009):
“And” between values parts separate entries of the source, which are not always exact repeats. Equal values may be shown once. Among all 16,000 compounds or so, about 5,700 (36%) were called active. Inconclusive results (about 24%) are left out. The call rests on the fitted dose curve; in most records, active means well fitted curve in the direction sought with a large enough effect; inconclusive means small, poorly fitted or top-dose-only effect, or effect the other way; inactive means no such curve, though single readings can be large or run the other way. The list shows a part of the results. Square brackets hold non-standard residues; d marks the D form. Peptide text beside a SMILES is read from it.

Molecular target: Cytochrome P450 1A2 (Homo sapiens) (UniProt P05177)
Assay: Cytochrome panel assay with activity outcomes
Settings: recombinant CYP, pro-luciferin dealkylation, luminescence, p450-cyp1a2; series mostly up to 57.1 µM; activity, negative = inhibition: at the top concentration
On the % scale 0 is the no-effect control and ±100 the full control effect.

Sequence of Cytochrome P450 1A2 (Homo sapiens) (P05177 whole entry, looked up): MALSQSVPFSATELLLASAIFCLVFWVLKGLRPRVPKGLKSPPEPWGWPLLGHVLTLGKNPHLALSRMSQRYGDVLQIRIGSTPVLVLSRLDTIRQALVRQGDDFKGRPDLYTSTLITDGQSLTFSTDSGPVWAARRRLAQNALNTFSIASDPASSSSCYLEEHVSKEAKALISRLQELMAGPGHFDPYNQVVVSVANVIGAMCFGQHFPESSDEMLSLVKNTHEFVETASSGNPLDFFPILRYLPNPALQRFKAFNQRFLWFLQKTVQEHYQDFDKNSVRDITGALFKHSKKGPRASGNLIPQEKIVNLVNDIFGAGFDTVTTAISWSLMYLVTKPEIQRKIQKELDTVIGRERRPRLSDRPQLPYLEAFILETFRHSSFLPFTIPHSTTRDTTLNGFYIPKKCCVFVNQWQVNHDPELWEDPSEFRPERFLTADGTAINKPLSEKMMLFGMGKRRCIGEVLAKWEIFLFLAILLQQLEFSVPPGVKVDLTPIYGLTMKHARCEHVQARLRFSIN

Structure (SMILES) | AC50 | activity, negative = inhibition
FC(F)(F)c1ccccc1-c1nc(NC2CC2)c2ccccc2n1 | 0.398 µM (active) | –
CCOc1ccc(-n2c(SCC(=O)Nc3ccccc3C)n[nH]c2=O)cc1 | – | -17.9% (inactive)
CCC(C(=O)N1CCOCC1)n1c(C(=O)OC)cc2occc21 (stereo unspecified) | – | -2.3% (inactive)
Cn1c(Sc2ccc(-c3cccnc3)n2C)ccc1-c1cccnc1 | 0.398 µM (active) | –
CC(=O)Nc1ccc(OCC(O)Cn2cnc3ccccc32)cc1 (stereo unspecified) | – | -3.03% (inactive)
Fc1ccc(C2=Nn3c(Cc4ccccc4F)nnc3SC2)cc1 | 0.355 µM (active) | –
CC(C)=CCC/C(C)=C/CO/N=C1/C[C@@H](O)[C@@H](O)[C@@H]2[C@H]3C(=O)N(c4ccc(F)cc4F)C(=O)[C@@H]3CC[C@@H]12 | – | 8.54% [at 11.4 µM] (inactive)
CC1Cc2ccccc2N1C(=O)Cn1cc([N+](=O)[O-])cn1 (stereo unspecified) | – | -18.3% (inactive)
CC(=O)OC[C@@H]1O[C@H](CCO/N=C(\C)CCN2CCc3nc(-c4ccccc4)c(-c4ccccc4)cc3C2)C=C[C@@H]1OC(C)=O | – | 1.24% [at 11.4 µM] (inactive)
CSc1nc(C)c2c(n1)N(c1ccc(C(C)C)cc1)CC2 | 2 µM (active) | –
CCOC(=O)N1CCC(NC(=O)CCC(=O)N2CCOc3ccccc32)CC1 | – | -14.2% (inactive)
CO[C@@H]1/C=C\CC(=O)N[C@@H](C)C(=O)OC[C@@H](OC)[C@H](C)CCCC(=O)OC[C@H]1C | – | 0.281% [at 11.4 µM] (inactive)
Nc1ccc2c3c(cccc13)C(=O)NC2=O | 1 µM (active) | –
COc1cccc(-c2cncnc2NCc2cccnc2)c1 | 0.794 µM (active) | –
Nc1ccccc1C#Cc1ccccc1 | 501 nM (active) and 1.58 µM (active) | –
c1ccc(-n2ncc3c(NCCCN4CCOCC4)ncnc32)cc1 | – | -22.5% (inactive)
C=CCNc1nc(SCC=C)nc2ccsc12 | 0.501 µM (active) | –
N#Cc1cccc(NC(=O)N2CC[C@@]3(CCCN(C(=O)c4ccco4)C3)C2)c1 | – | -9.82% (inactive)
CC(Sc1nc(-c2ccccc2)cc(C(F)(F)F)n1)C(=O)N1CCCCC1 (stereo unspecified) | 8.91 µM (active) | –
Oc1ccccc1-c1cc(-c2ccccc2)no1 | 1.26 µM (active) | –
Cc1ccc2nc(N/N=C\c3cccc(C)n3)cc(C)c2c1 | 0.631 µM (active) | –
CCOCCCNC(=O)C1CCN(S(=O)(=O)N2CC(C)CC(C)C2)CC1 (stereo unspecified) | – | -3.01% (inactive)

Structure (SMILES) | AC50 | activity, negative = inhibition
CN(C)CCCN1CCC2(CCC(C(C)(C)C)CC2)CC1 | – | -1.31% [at 11.4 µM] (inactive)
N#Cc1nc(-c2cccs2)oc1NCc1ccccc1 | 1.12 µM (active) | –
Cc1noc(NS(=O)(=O)c2ccc(NC(=O)c3ccc(Br)o3)cc2)c1C | – | -26.3% (inactive)
CN1CCN(CC(O)c2ccccc2)CC1 (stereo unspecified) | – | 1.6% (inactive)
C/C(=N/NS(=O)(=O)c1ccc(C)cc1)P(=O)(O)O | – | -10% [at 11.4 µM] (inactive)
COc1ccccc1N1CCN(CCN2C(=O)CC3(CCCC3)CC2=O)CC1 | – | -12.8% (inactive)
COc1cc(/C=C(\C#N)C(N)=O)cc(CSc2nc3ccccc3s2)c1O | 1.26 µM (active) | –
COc1ccc(C(=O)NC2(C(F)(F)F)C(=O)Nc3c2c(=O)[nH]c(=O)n3CCc2ccc(OC)c(OC)c2)cc1 (stereo unspecified) | – | -2.71% (inactive)
COc1cc(-c2ccc(=O)[nH]n2)ccc1OC(F)F | 5.01 µM (active) | –
COc1c(NC(C)=O)c2ccccc2c2ccccc12 | 0.398 µM (active) | –
C/C(=N/O)c1ccc2cc(Br)c3ccccc3c2c1 | – | -13.6% [at 2.29 µM] (inactive)
C#CCCCO/N=C1/C[C@@H](O)[C@@H](O)[C@@H]2[C@H]3C(=O)N(c4ccc(F)cc4F)C(=O)[C@@H]3CC[C@H]12 | – | -9.85% [at 11.4 µM] (inactive)
COc1ccccc1-c1c(C)oc2c(CN3CCN(CCO)CC3)c(O)ccc2c1=O | – | -1.03% (inactive)
CN(C)c1oc(-c2ccccc2)nc1C#N | 3.16 µM (active) | –
CSCC[C@H](C=O)NC(=O)[C@H](CC(C)C)NC(=O)[C@H](CC(C)C)NC(C)=O (Ac-Leu-Leu-[dM]-aldehyde) | – | -11.3% (inactive)
CCOC(=O)c1cc(C#N)c(Oc2ccccc2OC)nc1-c1ccccc1 | 0.708 µM (active) | –
Cc1ccccc1NC(=O)c1cnc(Nc2nc3ccccc3s2)nc1C | – | -2.33% (inactive)
N[C@@H](Cc1cnc[nH]1)C(=O)O | – | -7.04% (inactive)
COc1ccccc1CCn1c(=O)c(-c2ccccc2)nc2cncnc21 | 1 µM (active) | –
CC(C)(C)NS(=O)(=O)c1ccc(NS(=O)(=O)c2ccc(F)cc2)cc1 | – | 8.66% (inactive)
CCN(CC)c1ccc(NC(=O)c2cccnc2)c(C)c1 | – | -15.4% (inactive)
Cc1ccc2c(c1)N(CCC(=O)NCC1CCCO1)C(=O)CO2 (stereo unspecified) | – | -29.1% (inactive)

Structure (SMILES) | AC50 | activity, negative = inhibition
Cc1oncc1C(=O)Nc1ccc(C(F)(F)F)cc1 | 0.0631 µM (active) | –
C/C(=C(/CCO)SSC[C@@H]1CCCO1)N(C=O)Cc1cnc(C)nc1N | – | -10.8% [at 25.6 µM] (inactive)
Cc1cc2ccccn2c1C(=O)c1nc(N2CCOCC2)ncc1Cl | 15.8 µM (active) | –
COc1ccccc1-c1nc(Nc2ccncc2)c2ccccc2n1 | 0.316 µM (active) | –
Cc1cc(C)nc(NN2C(=O)/C(=C/c3ccccc3)SC2=S)n1 | – | -1.03% (inactive)
CC(C)(C)N(NC(=O)Nc1ccccc1)C(=O)c1ccccc1Cl | – | 5.62% (inactive)
COc1ccc(NC(=O)N2CCCC3(CCN(C(=O)c4c(C)noc4C)CC3)C2)cc1 | – | 12.3% (inactive)
CCO[C@H](c1cc(OC)cc([N+](=O)[O-])c1OC)[C@H](C)/C=C\CC(=O)OC | – | 1.93% [at 11.4 µM] (inactive)
C=CCSc1nc(Oc2ccccc2)c2sccc2n1 | 2.51 µM (active) | –
Clc1cccc(Nc2ncnc3ccc(Br)cc23)c1 | 0.562 µM (active) | –
O=C(O)c1cc(=O)[nH]c(=S)[nH]1 | – | -10.7% [at 2.29 µM] (inactive)
Nc1cc(-c2ccncc2)c[nH]c1=O | 15.8 µM (active) | –
CN=c1nc(-c2ccccc2)n(-c2ccccc2)s1 | 5.01 µM (active) | –
COc1ccc(C2C(=O)N(CCc3ccccc3)CC(=O)N2C2CCCC2)cc1 (stereo unspecified) | – | -22.8% (inactive)
COc1ccc2[nH]cc(CCNc3ccnc(-c4ccc(C(=O)N(C)C)cc4)n3)c2c1 | 12.6 µM (active) | –
Cc1c(-c2ccc(O)cc2)nn(-c2ccc(O)cc2)c1-c1ccc(OCCN2CCCCC2)cc1 | 12.6 µM (active) | –
O=C1C=C[C@@H](O)[C@H]2[C@@H]3C(=O)N(c4cccc(Oc5ccccc5)c4)C(=O)[C@@H]3CC[C@H]12 | – | -5.61% [at 11.4 µM] (inactive)
CCN(CC)C(=O)c1sc2[nH]c(=S)n(-c3ccccc3)c(=O)c2c1C | – | 11.3% (inactive)
S=C(Nc1ccc2cn[nH]c2c1)Nc1ccc2cn[nH]c2c1 | 0.126 µM (active) | –
O=c1c(-c2cccc(Cl)c2)nc2cncnc2n1C1CC1 | 0.631 µM (active) | –
CCN(Cc1ccncc1)C(=O)[C@@H](CO)c1ccccc1 | 15.8 µM (active) | –
CCn1c(C)nc2cc(C(=O)NNS(=O)(=O)c3ccccc3F)ccc21 | 25.1 µM (active) | –
